92 molecules from article PMC4336329 (PLoS ONE, 2015) can be followed below.

The campaign covered roughly 310,000 compounds. About 14,000 (4.5%) showed an effect of 50% or more. The effect is printed as a negative number. The entries come from a sample that favours strong results as a whole.
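Note: peak tail current of the secondary pulse compared with the same well before compound.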

The target in the experiment is human ether-à-go-go-related gene (hERG) potassium channel (human, UniProt Q12809). The experiment in a line: primary screen, population patch clamp on CHO cells stably expressing hERG; higher = less effect of the substance.
Chain of human ether-à-go-go-related gene (hERG) potassium channel (Q12809 whole entry, looked up): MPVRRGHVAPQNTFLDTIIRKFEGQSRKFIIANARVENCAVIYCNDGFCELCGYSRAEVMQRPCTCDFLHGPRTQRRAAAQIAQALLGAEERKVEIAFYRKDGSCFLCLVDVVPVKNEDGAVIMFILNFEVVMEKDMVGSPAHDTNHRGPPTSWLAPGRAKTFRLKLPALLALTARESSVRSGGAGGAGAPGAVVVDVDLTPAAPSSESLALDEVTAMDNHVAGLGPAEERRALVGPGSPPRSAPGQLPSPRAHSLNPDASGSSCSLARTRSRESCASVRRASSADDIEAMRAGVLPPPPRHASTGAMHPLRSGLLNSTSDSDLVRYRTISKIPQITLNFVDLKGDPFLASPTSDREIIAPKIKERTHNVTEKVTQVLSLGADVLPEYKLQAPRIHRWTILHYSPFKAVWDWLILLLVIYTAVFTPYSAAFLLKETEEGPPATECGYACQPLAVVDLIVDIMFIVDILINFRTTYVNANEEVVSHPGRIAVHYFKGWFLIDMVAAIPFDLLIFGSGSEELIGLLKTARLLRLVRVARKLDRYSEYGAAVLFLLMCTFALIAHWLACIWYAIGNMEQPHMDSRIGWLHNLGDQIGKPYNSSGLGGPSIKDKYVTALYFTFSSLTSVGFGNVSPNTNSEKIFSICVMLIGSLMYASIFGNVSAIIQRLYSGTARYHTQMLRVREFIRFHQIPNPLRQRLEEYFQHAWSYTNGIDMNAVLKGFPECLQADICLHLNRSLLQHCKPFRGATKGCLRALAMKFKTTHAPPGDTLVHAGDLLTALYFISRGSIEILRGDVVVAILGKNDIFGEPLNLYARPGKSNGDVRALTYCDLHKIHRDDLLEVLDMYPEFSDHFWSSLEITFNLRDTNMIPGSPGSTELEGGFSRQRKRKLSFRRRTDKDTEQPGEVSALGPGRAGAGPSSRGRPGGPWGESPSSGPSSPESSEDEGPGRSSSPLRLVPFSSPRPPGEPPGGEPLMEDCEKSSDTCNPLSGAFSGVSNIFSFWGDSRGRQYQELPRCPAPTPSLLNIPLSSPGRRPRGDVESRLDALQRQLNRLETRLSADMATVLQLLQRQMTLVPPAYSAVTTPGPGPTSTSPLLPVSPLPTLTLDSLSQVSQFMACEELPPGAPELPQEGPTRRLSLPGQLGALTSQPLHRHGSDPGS
Take `O=C(Nc1ccc(C(=O)O)cc1)/C(=C\c1ccc([N+](=O)[O-])cc1)NC(=O)c1ccc(Br)cc1`: the “hERG current change (%, negative = inhibition) at 10uM” value is reported as 7.58%. As for `COc1ccc(Nc2cc(C(=O)NCCCN3CCN(C)CC3)c3ccccc3n2)cc1`, the “hERG current change (%, negative = inhibition) at 10uM” value is 2.72%. Consider `CC(=O)Oc1cccc(C(=O)Nc2ccccc2NC(=O)c2cccc(OC(C)=O)c2)c1`, for which the “hERG current change (%, negative = inhibition) at 10uM” value is recorded as 9.7%. Then `Cc1cc(C)n2nc(SCC(=O)NC(=O)c3ccccc3Cl)nc2n1`, with 0.516%; and `Cc1c(NC(=O)CN2CCN(c3ccc([N+](=O)[O-])cc3)CC2)c(=O)n(-c2ccccc2)n1C`, with -50.1%; and `Cc1ccc2nc(C)cc(Nc3ccc([N+](=O)[O-])cc3)c2c1`, with -14.4%.

Turning to `CCCCCn1c(SCC(=O)OC)nc2c1c(=O)[nH]c(=O)n2C`, the “hERG current change (%, negative = inhibition) at 10uM” value is -60.7%. `O=C(c1ccc2ccccc2c1)N1CCN(c2ccccn2)CC1`: the “hERG current change (%, negative = inhibition) at 10uM” value is recorded as -20%. `CCn1cc(SCC(=O)N2CCc3ccccc32)c2ccccc21`: the “hERG current change (%, negative = inhibition) at 10uM” value is listed as -1.74%. The figure for `OC(COC(c1ccccc1)c1ccccc1)CN1CCCCC1` (centres unmarked) is -62.9%; for `COCc1nc(-c2ccc(-c3ccccc3)nc2OC)no1` it is -2.5%; for `Cc1ccc(NCc2nnc(SCC(=O)Nc3ncc(C)s3)n2CC2CCCO2)c(C)c1` (centres unmarked) it is -12.4%. Then `CCCCCN(C(=O)NC(=O)NC(C)CC)S(C)(=O)=O` (centres unmarked), with 9.23%; and `COc1ccc(NC(=O)CN(Cc2ccccc2)Cc2ccccc2)cc1S(N)(=O)=O`, with -36.7%; and `O=C(COC(=O)c1ccccc1C(=O)c1ccccc1)NCCc1ccccc1`, with -64.8%. In the case of `Cc1cccc(NC(=S)NC2CC3CCCC(C2)N3Cc2cccs2)c1` (centres unmarked), the “hERG current change (%, negative = inhibition) at 10uM” value is reported as -35.9%.

For `CC(C)C(=O)N1CCN(c2ccccc2NC(=O)c2ccc([N+](=O)[O-])o2)CC1`, the “hERG current change (%, negative = inhibition) at 10uM” value is given as -63%.

For `CCN(CC)CCN(C(=O)/C=C/c1cccs1)c1nc2ccc(C)cc2s1.Cl`, the “hERG current change (%, negative = inhibition) at 10uM” value was -10.8%. Then `CCc1ccccc1NC(=O)CN1CCN(C(=O)c2cccc(-n3cnnn3)c2)CC1`, with -65%. For `O=C(c1cc(-c2ccc(Cl)cc2Cl)on1)N1CCCC1`, the “hERG current change (%, negative = inhibition) at 10uM” value is given as -0.203%.

As to `CN(Cc1ccc(F)cc1)C(=O)c1cccc(OCc2ccccc2)c1`, the “hERG current change (%, negative = inhibition) at 10uM” value is -16.9%. Then `c1cnc2ccc(C(c3nnnn3C3CCCC3)N3CCN4CCCC4C3)cc2c1` (centres unmarked), with -45.2%; and `Cc1ccc(Cn2c(SCCN3CCCCC3)nc3c2c(=O)[nH]c(=O)n3C)cc1`, with -74.1%; and `CN(Cc1nc(-c2cnccn2)no1)Cc1cccc2ccccc12`, with -2.31%.

`CCCCN(C)CCC(=O)Nc1ccc2c(c1)CCC2.Cl`: the “hERG current change (%, negative = inhibition) at 10uM” value is -7.46%. Then `CCN1C(=O)CC(N2CCC(Cc3ccccc3)CC2)C1=O` (centres unmarked), with -2.52%; and `CCOC(=O)c1cnc2ccc(OCC)cc2c1NCCN1CCOCC1.Cl`, with -67.9%.

For `O=C(Cn1cccc1C(=O)c1ccccc1)NCCN1CCOCC1`, the “hERG current change (%, negative = inhibition) at 10uM” value was -2.26%. For `N#Cc1cc2c(nc1SCC(=O)Nc1cc(Cl)ccc1Cl)C1CCN2CC1`, the “hERG current change (%, negative = inhibition) at 10uM” value is listed as -51.7%. Then `O=C(O)CCC(=O)NNc1nc(-c2ccccc2)c2cc(Cl)ccc2n1`, with 14.4%.

Take `Cc1cc(C(=O)NNC(=S)Nc2ccccc2C)cs1`: the “hERG current change (%, negative = inhibition) at 10uM” value is 18.8%. Take `O=C(COC(=O)C1CC(=O)N(CCc2ccccc2)C1)c1ccc[nH]1` (centres unmarked): the “hERG current change (%, negative = inhibition) at 10uM” value was found to be -41.8%.

Regarding `CC1CN(Cc2ccccc2)c2nc3c(c(=O)n(C)c(=O)n3C)n2C1` (centres unmarked), the “hERG current change (%, negative = inhibition) at 10uM” value is -36.1%. As to `COc1ccc(C(=O)N2CCc3cc(OC)c(OC)cc3C2c2ccc(OC)c(OC)c2)cc1` (centres unmarked), the “hERG current change (%, negative = inhibition) at 10uM” value is recorded as -12%. In the case of `Cl.NC(N)=NC(N)=Nc1ccc(SC(F)(F)F)cc1`, the “hERG current change (%, negative = inhibition) at 10uM” value is -21.3%. For `CCc1ccc(C(=O)Nc2cc3c(cc2Cl)OCCCO3)cc1`, the “hERG current change (%, negative = inhibition) at 10uM” value is recorded as 23.5%.

For `O=C(COC(=O)C1CCN(C(=O)c2ccc(Cl)cc2)CC1)NC1CCS(=O)(=O)C1` (centres unmarked), the “hERG current change (%, negative = inhibition) at 10uM” value was determined as 26.9%. Then `Cc1cc(C)c(C(=O)N2CCCC(CNC(=O)C3(c4ccc(Cl)cc4)CC3)C2)c(=O)[nH]1` (centres unmarked), with 6.58%.

In the case of `Cc1cc(C)c2nc3nc(C)cc(C)c3c(N)c2c1`, the “hERG current change (%, negative = inhibition) at 10uM” value is on record as -65.5%. Then `CCn1c(SCC(=O)NCc2ccco2)nc2ccccc2c1=O`, with -34.4%; and `CCC1Oc2ccc(C)cc2N(CC(=O)NCCCN2CCCCC2C)C1=O` (centres unmarked), with 3.15%; and `CCc1ccc2c(CC(=O)Nc3cccc(S(=O)(=O)N4CCOCC4)c3)coc2c1`, with -0.796%.

Regarding `COc1cnc(-c2ccccc2)nc1OC`, the “hERG current change (%, negative = inhibition) at 10uM” value is reported as 12.4%. For the molecule `CCn1c(SCC(N)=O)nnc1-c1ccc2c(c1)OCO2`, the “hERG current change (%, negative = inhibition) at 10uM” value worked out at -0.333%.

Regarding `O=[N+]([O-])c1cc(C(F)(F)F)ccc1N1CCC(O)CC1`, the “hERG current change (%, negative = inhibition) at 10uM” value is on record as 0.342%. Take `O=C(COc1ccc(Br)cc1)NCCCn1ccnc1`: the “hERG current change (%, negative = inhibition) at 10uM” value is -20.1%.

As for `Cc1ccc(-c2cn(S(=O)(=O)c3cccc([N+](=O)[O-])c3)nc2N)cc1`, the “hERG current change (%, negative = inhibition) at 10uM” value was determined as 15.3%. With `CCOc1ccc(C(=O)N2CCC(C(=O)c3ccc4c(c3)OCCO4)CC2)cc1`, the “hERG current change (%, negative = inhibition) at 10uM” value is -75.7%. The figure for `Cc1cc(CNC(=O)C2CCC(=O)N(CCc3ccc(Cl)cc3)C2)no1` (centres unmarked) is -39.7%; for `COc1nc(N/N=C/c2cc3c(cc2Br)OCO3)nc(N2CCOCC2)n1` it is -27.8%; for `CC1=CC(=O)C=C(C)C1=NOc1ccc([N+](=O)[O-])cc1` it is -3.45%.

As to `CCCSC1=C(C#N)C(c2ccc(O)c(OC)c2)CC(=O)N1` (centres unmarked), the “hERG current change (%, negative = inhibition) at 10uM” value is listed as -45.1%. Then `CCCCOc1ccc(C2=CSC3=NCCN23)cc1[N+](=O)[O-]`, with -71%.

In the case of `CCN(C(=O)COC(=O)CCS(=O)(=O)c1ccc(C)cc1)C1CCS(=O)(=O)C1` (centres unmarked), the “hERG current change (%, negative = inhibition) at 10uM” value is recorded as 12.9%. On to `C#C[C@]1(O)CC[C@H]2[C@@H]3CCC4=Cc5oncc5C[C@]4(C)[C@H]3CC[C@@]21C`, for which the “hERG current change (%, negative = inhibition) at 10uM” value is on record as -15.3%. Then `COc1cccc(OCC(O)CNC(C)c2ccccc2)c1.Cl` (centres unmarked), with 2.14%; and `COc1cccc(CN2CCN(C(=O)c3cccc4ccccc34)CC2)c1.O=C(O)C(=O)O`, with -12%; and `CC(C)CN1CCN(Cc2c(F)cccc2Cl)CC1CCO` (centres unmarked), with -10.4%.

With `COc1cccc(NC(=O)CN(C)C(=O)/C=C/c2cc(OC)ccc2OC)c1`, the “hERG current change (%, negative = inhibition) at 10uM” value is -67.8%. Then `CCc1ccc(CC2(O)CC(C)N(C)CC2C)cc1` (centres unmarked), with -29.7%; and `CC(CCc1ccc(O)cc1)NCCC(c1ccccc1)c1ccccc1` (centres unmarked), with -76.1%.

Regarding `COc1cc(C(=O)OC(C)CN2C(C)CCCC2C)cc(OC)c1OC.Cl` (centres unmarked), the “hERG current change (%, negative = inhibition) at 10uM” value was -50.2%. Consider `CCOc1cc(CNCCO)c(Cl)cc1OCC(=O)NCCc1ccccc1`, for which the “hERG current change (%, negative = inhibition) at 10uM” value is -6.82%.

Turning to `C#CCN1C(=O)C(O)(CC(=O)/C=C/C=C/c2ccccc2)c2ccccc21` (centres unmarked), the “hERG current change (%, negative = inhibition) at 10uM” value was 21.6%. Then `O=c1cc(CSc2nnc(-c3cccnc3)n2-c2ccccc2F)nc2sccn12`, with -4.15%. The figure for `COc1cc(-c2nnc(SC/C=C/c3ccccc3)n2N)cc(OC)c1OC` is -3.66%. Then `O=C(CN1CCN(Cc2cccc(F)c2)CC1)Nc1ccccc1F`, with -55.9%.

Turning to `COc1ccc(/C=N/NC(=O)c2ccc(CN3c4cccc5cccc(c45)S3(=O)=O)cc2)cc1`, the “hERG current change (%, negative = inhibition) at 10uM” value is on record as 4.03%. The figure for `S=C(NC1CC1)SCc1ccco1` is -11.5%; for `Cc1sc2ncnc(NCC(c3ccco3)N3CCCC3)c2c1C` (centres unmarked) it is -51.5%; for `COc1ccc(OC2CCN(S(=O)(=O)c3ccccc3)CC2)cc1` it is -11.6%. For `CC#CC(=O)NC1CCCN(C2Cc3ccccc3C2)C1` (centres unmarked), the “hERG current change (%, negative = inhibition) at 10uM” value was -18.7%. For `COc1cccc(CC2(CO)CCCN(S(=O)(=O)N(C)C)C2)c1` (centres unmarked), the “hERG current change (%, negative = inhibition) at 10uM” value is 42.4%. Then `O=C(CCCC(=O)N(c1ccc2c(c1)OCCO2)C(C(=O)NC1CCCCC1)c1ccc(F)cc1)Nc1ccccn1` (centres unmarked), with 10%; and `N#Cc1c(N)n[nH]c1Cc1cccc2ccccc12`, with 12.3%. Then `O=C(O)CCC(=O)Nc1cc(C(F)(F)F)cc(C(F)(F)F)c1`, with 15.1%; and `COc1ccc(OC)c(/C=C/C(=O)N(C)CC(=O)Nc2cc(C)ccc2C)c1`, with -15.1%. The figure for `c1ccc(-c2cn(-c3ccccc3)c3ncnc(NCCCN4CCOCC4)c23)cc1` is -60.6%. Turning to `Cc1sc2ncnc(N3CCC(C(=O)NNC(=O)COc4ccccc4F)CC3)c2c1C`, the “hERG current change (%, negative = inhibition) at 10uM” value is given as -57%. The figure for `OC(CNCCNc1ncccc1C(F)(F)F)Cn1ccc2ccccc21` (centres unmarked) is -45.3%. The figure for `CN1CCN(C(CNS(=O)(=O)c2ccc([N+](=O)[O-])cc2)c2ccc(F)cc2)CC1` (centres unmarked) is -67.6%. Then `Cc1cc2sc3ccccc3c(=O)c2c(C)c1O`, with 21.6%; and `O=C(CSc1nnnn1C1CCCCC1)NNC(=O)c1ccco1`, with 11.3%; and `Cc1ccc(-c2cc([C@H]3[C@@H]4C=CCC[C@@]4(C)C(=O)N3Cc3ccccc3)ccc2F)cc1`, with 8.75%. Regarding `COc1ccc(-c2[nH]ncc2CNC(C)CCn2cccn2)cc1F` (centres unmarked), the “hERG current change (%, negative = inhibition) at 10uM” value was -2.23%.

For the molecule `Cc1nn2c(=O)cc(CSc3ccccc3NC(=O)c3ccccc3F)nc2s1`, the “hERG current change (%, negative = inhibition) at 10uM” value stood at -3.29%. `Cc1c(Cl)cccc1Nc1nc(N)nc(CN2CCc3ccccc3C2)n1`: the “hERG current change (%, negative = inhibition) at 10uM” value came out at -33%. Then `CC(C)CNC(=O)COc1ncnc2sccc12`, with -37.4%. As for `NC(=S)N/N=C1\CCOc2ccc(F)cc21`, the “hERG current change (%, negative = inhibition) at 10uM” value is listed as -76.9%. Then `O=[N+]([O-])c1cc(S(=O)(=O)NCCN2CCOCC2)ccc1Sc1nnnn1-c1ccccc1`, with -24.6%. Consider `CCOC(=O)c1cc2c(=O)n3ccccc3nc2n(Cc2ccco2)c1=NC(=O)c1ccc(OC)cc1`, for which the “hERG current change (%, negative = inhibition) at 10uM” value is recorded as -54.3%. For `Cc1c(C)[n+](=O)c(-c2ccc(Br)cc2)c(C)n1[O-]`, the “hERG current change (%, negative = inhibition) at 10uM” value is given as 13.1%.
